Results as given in PubChem BioAssay AID1159580 (chemical genetic matrix, 2015).
Out of some 5,500 compounds screened, about 2,000 (36%) were called active. About 18% were inconclusive and are not listed. The list shows a part of the results. Values without a mark were called inactive. Cut-off read from the data, not from the text of the source: active = normalized growth mostly below about 0.91 (no sharp cut-off); inconclusive = no clear call, values can overlap the other calls; inactive = mostly above about 0.92.

Test: chemical genetic growth profiling, strain panel (AID 1159580);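 note: tested at 20 µM; growth read once vehicle control cultures reached saturation at 30 °C; 1 = growth at the plate median or of vehicle wells; lower values mean less growth of the strain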
Conditions: S. cerevisiae deletion strains, growth OD

C=CCCCCCCCCCCCC(O)CC(O)CO (centres undefined)
normalized growth (locus YAL013W, strain DEP1, stronger effect = lower value): 0.952 | normalized growth (locus YAL021C, strain ccr4, stronger effect = lower value): 0.987 | normalized growth (locus YAL026C, strain drs2, stronger effect = lower value): 1.01 | normalized growth (locus YAL030W, strain snc1, stronger effect = lower value): 1 | normalized growth (locus YBL061C, strain skt5, stronger effect = lower value): 1 | normalized growth (locus YBR009C, strain hhf1, stronger effect = lower value): 1 | normalized growth (locus YBR021W, strain FUR4, stronger effect = lower value): 0.751 (active) | normalized growth (locus YBR023C, strain chs3, stronger effect = lower value): 1 | normalized growth (locus YBR171W, strain sec66, stronger effect = lower value): 0.986 | normalized growth (locus YBR229C, strain ROT2, stronger effect = lower value): 0.974 | normalized growth (locus YBR231C, strain swc5, stronger effect = lower value): 0.997 | normalized growth (locus YBR279W, strain paf1, stronger effect = lower value): 0.981 | normalized growth (locus YCL011C, strain gbp2, stronger effect = lower value): 0.992 | normalized growth (locus YCL016C, strain dcc1, stronger effect = lower value): 0.987 | normalized growth (locus YCL029C, strain bik1, stronger effect = lower value): 0.968 | normalized growth (locus YCL061C, strain MRC1, stronger effect = lower value): 0.985 | normalized growth (locus YCL069W, strain vba3, stronger effect = lower value): 0.991 | normalized growth (locus YCR088W, strain abp1, stronger effect = lower value): 0.99 | normalized growth (locus YDL005C, strain med2, stronger effect = lower value): 0.987 | normalized growth (locus YDL035C, strain GPR1, stronger effect = lower value): 0.822 (active) | normalized growth (locus YDL040C, strain nat1, stronger effect = lower value): 0.998 | normalized growth (locus YDL074C, strain BRE1, stronger effect = lower value): 0.82 | normalized growth (locus YDL101C, strain DUN1, stronger effect = lower value): 0.949 | normalized growth (locus YDL134C, strain PPH21, stronger effect = lower value): 0.951 | normalized growth (locus YDL185W, strain tfp1, stronger effect = lower value): 0.989 | normalized growth (locus YDL192W, strain arf1, stronger effect = lower value): 0.921 | normalized growth (locus YDR001C, strain nth1, stronger effect = lower value): 0.987 | normalized growth (locus YDR069C, strain doa4, stronger effect = lower value): 1.01 | normalized growth (locus YDR101C, strain arx1, stronger effect = lower value): 0.899 (active) | normalized growth (locus YDR137W, strain rgp1, stronger effect = lower value): 1.01 | normalized growth (locus YDR150W, strain NUM1, stronger effect = lower value): 0.992 | normalized growth (locus YDR159W, strain sac3, stronger effect = lower value): 0.99 | normalized growth (locus YDR162C, strain NBP2, stronger effect = lower value): 0.948 | normalized growth (locus YDR195W, strain ref2): 1.01 | normalized growth (locus YDR297W, strain sur2, stronger effect = lower value): 0.996 | normalized growth (locus YDR318W, strain mcm21, stronger effect = lower value): 0.872 (active) | normalized growth (locus YDR334W, strain swr1, stronger effect = lower value): 1 | normalized growth (locus YDR335W, strain msn5, stronger effect = lower value): 0.998 | normalized growth (locus YDR388W, stronger effect = lower value): 0.98 | normalized growth (locus YDR392W, strain spt3, stronger effect = lower value): 0.918 | normalized growth (locus YDR502C, strain sam2, stronger effect = lower value): 0.912 (active) | normalized growth (locus YEL003W, strain gim4, stronger effect = lower value): 0.993 | normalized growth (locus YEL037C, strain rad23, stronger effect = lower value): 1.01 | normalized growth (locus YEL061C, strain CIN8 (second series), stronger effect = lower value): 0.994 | normalized growth (locus YEL061C, strain CIN8, stronger effect = lower value): 0.962 | normalized growth (locus YER015W, strain faa2, stronger effect = lower value): 0.99 | normalized growth (locus YER016W, strain bim1, stronger effect = lower value): 0.997 | normalized growth (locus YER110C, stronger effect = lower value): 0.969 | normalized growth (locus YER111C, strain swi4, stronger effect = lower value): 0.991 | normalized growth (locus YER155C, strain BEM2 (second series), stronger effect = lower value): 0.986 | normalized growth (locus YER155C, strain BEM2, stronger effect = lower value): 0.97 | normalized growth (locus YER167W, strain BCK2, stronger effect = lower value): 0.872 (active) | normalized growth (locus YFR010W, strain ubp6, stronger effect = lower value): 1 | normalized growth (locus YGL078C, strain dbp3, stronger effect = lower value): 0.967 | normalized growth (locus YGL086W, strain mad1, stronger effect = lower value): 0.875 (active) | normalized growth (locus YGL167C, strain pmr1, stronger effect = lower value): 0.998 | normalized growth (locus YGL173C, strain kem1, stronger effect = lower value): 0.996 | normalized growth (locus YGL227W, strain vid30, stronger effect = lower value): 0.981 | normalized growth (locus YGL240W, strain doc1, stronger effect = lower value): 0.993 | normalized growth (locus YGL248W, strain PDE1, stronger effect = lower value): 0.927 | normalized growth (locus YGL253W, strain hxk2, stronger effect = lower value): 1 | normalized growth (locus YGR078C, strain PAC10, stronger effect = lower value): 0.832 (active) | normalized growth (locus YGR135W, strain pre9, stronger effect = lower value): 0.887 (active) | normalized growth (locus YGR229C, strain SMI1, stronger effect = lower value): 0.947 | normalized growth (locus YGR252W, strain gcn5, stronger effect = lower value): 0.785 | normalized growth (locus YHR013C, strain ard1, stronger effect = lower value): 0.966 | normalized growth (locus YHR027C, strain rpn1, stronger effect = lower value): 0.995 | normalized growth (locus YHR030C, strain SLT2, stronger effect = lower value): 0.974 | normalized growth (locus YHR079C, strain IRE1 (second series), stronger effect = lower value): 0.883 (active) | normalized growth (locus YHR094C, strain hxt1, stronger effect = lower value): 0.985 | normalized growth (locus YHR129C, strain ARP1, stronger effect = lower value): 0.903 (active) | normalized growth (locus YHR142W, strain chs7, stronger effect = lower value): 1.01 | normalized growth (locus YHR200W, strain rpn10, stronger effect = lower value): 0.961 | normalized growth (locus YIL066C, strain RNR3, stronger effect = lower value): 0.784 (active) | normalized growth (locus YIL073C, strain SPO22, stronger effect = lower value): 0.992 | normalized growth (locus YIL125W, strain kgd1, stronger effect = lower value): 0.977 | normalized growth (locus YIR030C, strain dcg1, stronger effect = lower value): 0.942 | normalized growth (locus YJL092W, strain hpr5, stronger effect = lower value): 0.992 | normalized growth (locus YJL095W, strain BCK1 (second series), stronger effect = lower value): 0.99 | normalized growth (locus YJL095W, strain BCK1, stronger effect = lower value): 0.937 | normalized growth (locus YJL115W, strain asf1, stronger effect = lower value): 0.993 | normalized growth (locus YJL129C, strain trk1, stronger effect = lower value): 0.985 | normalized growth (locus YJL134W, strain LCB3, stronger effect = lower value): 0.995 | normalized growth (locus YJL154C, strain vps35, stronger effect = lower value): 0.987 | normalized growth (locus YJL164C, strain tpk1, stronger effect = lower value): 0.997 | normalized growth (locus YJL166W, strain qcr8, stronger effect = lower value): 0.99 | normalized growth (locus YJL168C, strain set2, stronger effect = lower value): 0.974 | normalized growth (locus YJL187C, strain SWE1 (second series), stronger effect = lower value): 0.913 | normalized growth (locus YJL187C, strain SWE1, stronger effect = lower value): 0.996
